# Laboratory results taken from PubChem BioAssay AID936 (University of Pittsburgh Molecular Library Screening Center, 2007).
# A number with no mark means an inactive call. The rule behind the calls is not given here.
# Test: H2O2 production by redox-active compounds – biochemical, 1 mM DTT, artefact control for Plk1 PBD inhibitor project, dose response (AID 936)
# Settings: Redox cycling H2O2 generation, cell-free
row,SMILES,EC50 [µM]
1,O=C(O)COc1ccc(Br)cc1/C=N/O,> 50
2,O=C1C(C2=C(O)c3ccccc3C2=O)=Nc2ccccc21,> 50
3,CCC(Sc1nc2n[nH]c(C)c2c(=N)n1-c1cccc(Cl)c1)C(=O)NCCOC (stereo not drawn),> 50
